BaF3 tox = parental Ba/F3 cell viability inhibition, counter-screen for JAK2V617F inhibitor project, murine pro-B, CellTiter-Glo luminescence. actives 1.1% (n = 220,000). AID 1486, 2009. CellTiter-Glo ATP luminescence. inhibition, % at 5.6 µM;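 active = inhibition above a per-campaign cutoff, the mean inhibition of all tested compounds plus 3 SD, cut at about 27% in these data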;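 also: 0% = DMSO wells and 100% = JAK Inhibitor I control wells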
APP transl inh = inhibitors of APP translation via 5'UTR reporter, primary screen, APP 5'UTR luciferase, SH-SY5Y cells. SH-SY5Y APP 5'UTR-luciferase reporter, luminescence. inhibition, % at 2 µM. actives 0.82% (n = 190,000);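 active = inhibition above a set limit, derived from the sample mean plus 3 SD, cut at about 45% in these data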
IEC-6 tox = cytotoxicity in IEC-6 intestinal epithelial cells, primary screen, cytotoxicity control for KLF5 inhibitor project, cell-based, luminescence; inhibition, % at 5 µM; actives 0.78% (n = 290,000); IEC-6 cytotoxicity, luminescence viability; in the data active = inhibition above about 22%;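 also: 0% = plate median of test compound wells and 100% = cytotoxic reference compound wells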
Ba/F3 V617F tox = reduced viability of JAK2V617F-dependent Ba/F3 cells, primary screen, JAK2V617F inhibitor project, cell-based, Ba/F3 EpoR-JAK2V617F, luminescence; ATP luminescence; inhibition, % at 5.6 µM; actives 1.1% (n = 220,000);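 active = inhibition above the campaign mean plus 3 SD over all tested compounds, cut at about 24% in these data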;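 also: cytokine-independent growth of Ba/F3 cells driven by EpoR plus mutant JAK2; 0% = DMSO-treated cells and 100% = JAK inhibitor I control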
aSyn UTR inh = MLPCN primary screen, SNCA 5' untranslated region; alpha-synuclein 5'UTR reporter, inhibitor activity; AID 1813, 2009; actives 0.82% (n = 300,000); inhibition, % (tested at 7.5 µM); in the data active = inhibition above about 60%;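 also: H4 neuroglioblastoma cells stably carrying SNCA 5'UTR luciferase fusion; 0% = DMSO wells and 100% = positive control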
KLF5 inh = KLF5 expression inhibitors, primary screen, DLD-1 cells, luminescence | inhibition, % at 5 µM | actives 0.23% (n = 290,000) | DLD-1 KLF5 promoter-luciferase reporter | AID 1700, 2009;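 active = inhibition above a per-plate limit of that plate's mean compound inhibition plus 3 SD, cut at about 60% in these data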;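 also: 0% = DMSO wells and 100% = LY294002 at 200 µM; higher means less KLF5 promoter-driven luciferase light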
* hit, by the source's call; nt = no result given. An excerpt weighted towards active compounds, which were near 2.2% of everything screened.

SMILES | BaF3 tox | APP transl inh | IEC-6 tox | Ba/F3 V617F tox | aSyn UTR inh | KLF5 inh
O=C(NC1CCCCC1)N1CCC(n2c(=O)[nH]c3ccccc32)CC1 | nt | -2.8 | nt | nt | 17.7 | nt
Cc1cc(OCC[N+]2(C)CCCCC2)nc2ccccc12 | 47.6* | nt | -8.7 | 49.9* | -8.4 | -31.6
CCO[C@H]1OC(C(N)=O)=C[C@@H](C(C)(C)C)[C@@H]1CCCO | nt | nt | nt | nt | -2.6 | nt
COc1ccc(-n2ncc(Cl)c(Cl)c2=O)cc1 | -9.3 | 91.5* | 61.0* | 8.6 | -154.5 | -9.7
Cc1cccc(C(=O)Oc2c(Br)cc(Br)cc2/C=N/NC(=O)c2ccncc2)c1 | nt | nt | 2.1 | nt | 4.8 | -20.1
CCn1c(SCC(=O)NCc2ccco2)nc2ccccc2c1=O | 5.2 | 11.5 | 4.0 | 0.0 | 1.8 | -1.5
O=[N+]([O-])c1ccc(O)c2ncccc12 | 3.7 | -7.3 | -4.4 | -6.0 | 72.5* | 7.2
CC(C)c1ccc(S(=O)(=O)/N=C2/C=C(Sc3ncn[nH]3)C(=O)c3ccccc32)cc1 | 73.6* | 34.1 | 38.7* | 53.6* | nt | 12.6
COc1cccc(Cn2cc(C)cc(NC(=O)NCc3ccccc3)c2=O)c1 | nt | nt | 6.5 | nt | -30.1 | -12.4
Cc1c(C(=O)C(=O)N2c3ccc(F)cc3CCC2C)c2ccccc2n1C (configuration not stated) | 7.1 | 83.2* | 5.5 | -2.2 | 61.7* | 6.6
COc1ccc(-c2n(CC(=O)OC3CC(C)CCC3C(C)C)c3ccccc3[n+]2C)cc1 (configuration not stated) | 88.6* | 14.4 | 20.6 | 100.3* | 101.4* | 51.9
OC1(c2cccc(C(F)(F)F)c2)CCN(c2ncnc3c2[nH]c2ccc(F)cc23)CC1 | 35.4* | 14.8 | -1.1 | 19.9 | nt | -13.1
COC(OC)c1ccc(C#N)c(=O)[nH]1 | 7.6 | 46.5* | 2.7 | 6.9 | -4.3 | -16.6
Cc1ccc(NC(=O)NCc2cccnc2)cc1C | nt | nt | 3.6 | nt | -4.9 | -30.2
CC[N+]1=CN(c2ccccc2)C(C)=CC1(C)C | 52.2* | 4.8 | -2.5 | 39.7* | 0.8 | -16.9
Cc1cc(Br)ccc1OCC(=O)NNC(=O)c1ccc(NC(=O)C2CC2)cc1 | 3.4 | 45.2* | 0.5 | -2.4 | -21.9 | 5.0
Cc1ccc([N+](=O)[O-])cc1NC(=O)Nc1cccc(F)c1 | 36.8* | nt | 10.8 | 39.5* | 25.8 | -36.3
Cc1cc(C(=O)N2CC=C(c3ccccc3)CC2)c2ccccc2n1 | nt | nt | nt | nt | 43.3 | nt
Cc1ccc(Nc2c(-c3ccccn3)nc3cccc(C)n23)cc1 | 4.7 | 67.5* | 9.9 | 3.2 | 13.7 | 21.7
COc1ccc(/C=N/NC(=O)c2ccccc2Cl)cc1CSc1nc2ccccc2s1 | 3.0 | 6.3 | 15.7 | -1.6 | 27.8 | 26.3
O=C(NCc1ccc2c(c1)OCO2)c1cc([N+](=O)[O-])ccc1N1CCCCC1 | 47.7* | 79.2* | 54.8* | 62.7* | 28.0 | 48.3
O=C(CN1C(=O)NC2(CCCCC2)C1=O)N1CCN(S(=O)(=O)c2ccc(F)cc2)CC1 | nt | nt | nt | nt | 1.1 | nt
CC(C)NC(=O)c1onc(CSc2ccncc2)c1C(=O)NC(C)C | nt | nt | nt | nt | 11.7 | nt
COc1ccc(S(=O)(=O)CCC(=O)N2CCN(c3cccc(Cl)c3)CC2)cc1 | nt | nt | -2.8 | nt | 17.9 | -17.3
CCN(CC)c1ccc(/C=C2/SC(=O)N(C(C)C)C2=O)o1 | 7.9 | 92.0* | -0.1 | 5.0 | -174.8 | 9.6
SMILES | BaF3 tox | APP transl inh | IEC-6 tox | Ba/F3 V617F tox | aSyn UTR inh | KLF5 inh
COc1cccc(NC(=O)N2CCCC2C(=O)NC23CC4CC(CC(C4)C2)C3)c1 (configuration not stated) | nt | nt | 6.1 | nt | -1.3 | 2.9
NC(=O)N=Nc1c(O)[nH]c2ccc([N+](=O)[O-])cc12 | 0.3 | nt | 2.3 | -4.1 | 2.3 | -18.1
Cc1ccc(OCc2nc(C#N)c(NCc3ccc4c(c3)OCO4)o2)cc1 | 0.2 | 67.0* | 5.0 | -2.4 | -0.2 | -29.6
Cc1cccc(C)c1NC(=O)NCc1ccco1 | 1.3 | nt | -1.9 | -0.5 | -5.4 | -9.9
CC(=O)Nc1ccc(NC(=O)c2cc(C)nn2-c2ccccc2)cc1 | 6.4 | 9.5 | -1.9 | 0.8 | -7.7 | -22.9
CN1C(=O)NC(NC(=O)c2ccco2)(C(F)(F)F)C1=O (configuration not stated) | 0.1 | -3.3 | -4.5 | -1.8 | -0.6 | -24.6
CC[n+]1ccc(C)c2cc(SC(F)(F)F)ccc21 | 35.0* | -27.7 | -1.9 | 13.1 | 2.7 | -13.1
Cc1cc(NC(=O)CSc2nnc(-c3ccccc3)c(-c3ccccc3)n2)no1 | 3.2 | 62.7* | -4.0 | -1.6 | 38.9 | -3.1
CCOC(=O)C1=C(Cc2ccc(C)cc2)C(=O)c2ccccc2C1=O | 4.8 | -0.3 | 0.9 | 1.1 | -65.4 | -26.3
COc1ccc(/C=C2\SC(=S)N(CCC(=O)NCCCn3ccnc3)C2=O)cc1 | nt | nt | -5.1 | nt | 54.3 | 21.6
O=C(Nc1ccc(NS(=O)(=O)c2ccccc2)cc1)c1ccc(Cl)cc1 | nt | nt | 2.3 | nt | -20.9 | -2.5
Cc1ccc(NC(=O)CN2CCc3ccccc3C2)cc1S(=O)(=O)N(C)C | 4.3 | -11.7 | -6.8 | 0.5 | 16.9 | -15.4
CCOC(=O)COc1ccc(S(=O)(=O)NC2CC2)cc1 | nt | nt | -8.1 | nt | -8.5 | -11.1
O=c1[nH]c2ccccc2nc1NCc1ccccc1 | nt | nt | 9.2 | nt | -8.0 | -25.4
CCCCCCCCCCOC(=O)C[N+](C)(C)C/C=C(/C)Cl | 59.1* | -6.6 | 1.8 | 66.8* | 3.5 | -30.3
N#Cc1ccccc1NC(=O)C(=O)NCCCN1CCCC1=O | nt | nt | nt | nt | -1.5 | nt
Brc1cc2c(cc1Br)OCCOCCOCCOCCO2 | 7.4 | 22.8 | -4.5 | 1.5 | -12.8 | -22.5
CCCCN1C2=NCCCN2c2cc(C)c(C)cc21 | 58.8* | -2.0 | 5.9 | 50.8* | 12.2 | -16.3
COc1cc(-c2cc(=O)c3c(O)c(OC)c(OC)c(O)c3o2)ccc1O | -5.8 | 12.3 | -2.6 | 1.2 | 87.3* | 5.1
CC1=C(C)C(=O)N(C(C)CCc2ccccc2)C1=O (configuration not stated) | nt | nt | -0.1 | nt | 20.0 | -30.3
Cc1cccc2sc(NNC(=O)c3ccc(S(=O)(=O)N4CCc5ccccc5C4)cc3)nc12 | 6.2 | 19.7 | 3.1 | -0.7 | 66.9* | 24.6
C=CCNC(=S)/N=c1/ccccn1CCC | 56.5* | nt | 0.4 | 51.0* | 11.9 | -35.1
COC(=O)c1cnn(-c2cc(Oc3ccccc3)ncn2)c1N | 1.1 | 1.1 | -1.6 | -5.6 | -126.9 | -8.3
CC(C)CNC(=O)c1c(F)c(F)c(F)c(F)c1F | 73.6* | -13.6 | -6.2 | 10.6 | -21.1 | -3.2
CC1=Nc2nc(N3CCCCCC3)c(C#N)c3c4c(nc(c23)N1)N(c1ccc2ccccc2c1)C(=O)C4 | nt | nt | nt | nt | -5.2 | nt

Screening results as filed in PubChem BioAssay.
